For five compounds, Potency, outcome and max activation results are on record in PubChem BioAssay (Tox21).

Each structure is given as a SMILES string. “And” between values parts separate entries of the source, which are not always exact repeats. Equal entries are not always repeated. Inconclusive results are not listed. The source holds several records for some structures; these can differ, active in one and inactive in another. The source made the active and inactive calls. Unless noted, calls follow the shape of the dose curve; as a rule, active = well fitted curve in the direction sought with a large enough effect in the repeat runs; inconclusive = weak or mixed curves; inactive = no such curve, though single readings can be large; an effect the other way counts as inactive or inconclusive.

Assay [1] has as its target Progesterone receptor (Homo sapiens) (UniProt P06401). Description: qHTS assay to identify small molecule agonists of the progesterone receptor (PR) signaling pathway (AID 1346784; calls by dose curve; also: nearly all actives have a fitted effect of over 30% in size). In short, it runs like this: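 Agonist qHTS: compounds pinned onto 3,000 PR-UAS-bla HEK 293T cells per well in charcoal-stripped serum medium, 16hr at 37C, then beta-lactamase activity measured by LiveBLAzer FRET fluorescence after 2 hours at room temperature.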
On the technique in general: Quantitative high-throughput screening tests each substance at several concentrations.

Assay [2] has the same target. Nature of the assay: qHTS assay to identify small molecule antagonists of the progesterone receptor (PR) signaling pathway (AID 1346795; active = well fitted inhibition curve with a large enough effect in the signal ratio in the repeat runs, not every such curve was filed as active; the % refers to the signal ratio). In short, it runs like this:
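Antagonist mode with agonist R5020 at 1 nM final and 16 hr incubation at 37C. Reporter was beta-lactamase driven by UAS in HEK293T (PR-UAS-bla), 2% charcoal-stripped serum; signal from LiveBLAzer FRET substrate, 2 hr at room temperature.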

Assay [3] in a line: qHTS assay to identify small molecule antagonists of the progesterone receptor (PR) signaling pathway - cell viability counter screen (AID 1346798). Also: series mostly up to about 92 µM; nearly all actives have a fitted effect of over 50% in size. In short, it runs like this:
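Cytotoxicity read as CellTiter-Glo luminescence (30 min, room temperature) in the same wells as the beta-lactamase readout. HEK293T PR-UAS-bla cells in charcoal-stripped 2% FBS received compound and R5020, then 16 h at 37C, 5% CO2.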

Assay [4] is described as follows: qHTS assay to identify small molecule agonists of the progesterone receptor (PR) signaling pathway - cell viability counter screen (AID 1346799; calls by dose curve; also: nearly all actives have a fitted effect of over 45% in size). The procedure, abridged: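 Cytotoxicity measured by CellTiter-Glo luminescence (30 min, RT) in the same wells as the PR beta-lactamase agonist read. Those HEK293T cells had 16 h compound treatment at 37 C in 2% charcoal-stripped FBS medium.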

Assay [5] is described as follows: qHTS assay to identify small molecule antagonists of the TGF-beta/Smad signaling pathway - cell viability counter screen (AID 1346824). Also: nearly all actives have a fitted effect of over 50% in size. In short, it runs like this: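 SBE-bla HEK 293T cells, incubated overnight, then compound plus 0.25 ng/mL TGF-beta1 (stock added) for 5 hr at 37 C. Viability was read in the same wells by CellTiter-Glo luminescence after 30 min at room temperature.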

Assay [6] in a line: qHTS assay to identify small molecule agonists of the TGF-beta/Smad signaling pathway - cell viability counter screen (AID 1346829). Also: top concentration of the series differs between compounds; nearly all actives have a fitted effect of over 45% in size. The procedure, abridged:
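After overnight seating at 37 C and 5% CO2, reporter cells got compounds for 5 hr and FRET substrate for 2 hr; cell viability then came from CellTiter-Glo luminescence.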

Assay [7] is described as follows: qHTS assay to identify small molecule agonists of the TGF-beta/Smad signaling pathway (AID 1346859; active = well fitted activation curve with a large enough effect in the signal ratio in the repeat runs, not every such curve was filed as active; the % refers to the signal ratio; also: series mostly up to about 77 µM). In short, it runs like this: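 Fluorescence (ex 405 nm; em 460 and 530 nm) was read 2 h after LiveBLAzer FRET substrate at RT. The preceding compound treatment of overnight-plated SBE-bla HEK293T cells lasted 5 h at 37 C.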
Assay [8] concerns the target Thyrotropin-releasing hormone receptor (Homo sapiens) (UniProt P34981). Description: qHTS assay to identify small molecule antagonists of the thyrotropin-releasing hormone receptor (TRHR) signaling pathway (AID 1346877; active = well fitted inhibition curve with a large enough effect in the repeat runs, not every such curve was filed as active; also: series mostly up to about 51 µM). The procedure, abridged: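 Screening used HEK293 cells engineered with TRHR, with a brief 5 min room-temperature compound exposure preceding addition of TRH to 1 nM. The read-out was kinetic calcium-dye fluorescence, concentration-response from 15 doses in triplicate.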

Assay [9] has the same target. Nature of the assay: qHTS assay to identify small molecule agonists of the thyrotropin-releasing hormone receptor (TRHR) signaling pathway (AID 1346891; calls by dose curve; also: series mostly up to about 58 µM). In short, it runs like this: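 Agonist-mode intracellular calcium readout: kinetic fluorescence over 3 min at 1 s intervals after compound addition to TRHR-HEK293 cells (18 h seeded, 2 h dye-loaded at 37 C). Fifteen concentrations, triplicates.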

Assay [10] is described as follows: Human pregnane X receptor (PXR) small molecule agonists, qHTS cell viability counter screen (AID 1346977). Also: nearly all actives have a fitted effect of over 50% in size. The procedure, abridged: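 Same-well viability read: CellTiter-Fluor added after 23 hr compound exposure, fluorescence measured 1 hr later. Cells were PXR-Luc HepG2 seeded at 2,000/well in 5% charcoal-stripped FBS medium, rested 5 hr before dosing at 37 C.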

The nature of assay [11]: Caspase-3/7 induction in HepG2 cells by small molecules, qHTS assay (AID 1346978). Also: nearly all actives have a fitted effect of over 15% in size. The procedure, abridged:
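Wild-type HepG2 cells, 2,000/well, settled 5 hr at 37 C and 5% CO2, then compound-treated for 17 hr; caspase-3/7 activity read by luminescent Caspase-Glo 3/7 after 30 min at room temperature.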

A short description of assay [12]: Caspase-3/7 induction in CHO-K1 cells by small molecules, qHTS assay (AID 1346980). Also: nearly all actives have a fitted effect of over 15% in size. In short, it runs like this: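 Wild-type CHO-K1 cells exposed to compounds for 17hr at 37 C, 5% CO2. Caspase-3/7 activity then measured by Caspase-Glo 3/7 luminescence after 30min at room temperature.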
A short description of assay [13]: Caspase-3/7 induction in HepG2 cells by small molecules, qHTS cell viability counter screen (AID 1346981). Also: series mostly up to about 92 µM; nearly all actives have a fitted effect of over 30% in size. In short, it runs like this: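 Multiplexed with the caspase-3/7 assay: HepG2 cells, 16 hr compound treatment, CellTiter-Fluor viability detection by fluorescence.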
The target in assay [14] is Nuclear receptor subfamily 1 group I member 2 (Homo sapiens) (UniProt O75469). Nature of the assay: Human pregnane X receptor (PXR) small molecule agonists, qHTS assay (AID 1346982). Also: nearly all actives have a fitted effect of over 35% in size. The procedure, abridged:
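We seeded PXR-Luc HepG2 cells in assay medium containing 5% charcoal-stripped FBS, added compounds 5 hr later, incubated 24 hr, and read luminescence with ONE-Glo reagent.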

Assay [15] concerns the target Cytochrome P450 2D6 (Homo sapiens) (UniProt P10635). Nature of the assay: Cytochrome P450 Family 2 Subfamily D Member 6 (CYP2D6) small molecule antagonists: luciferase reporter qHTS assay (AID 1671196). Also: nearly all actives have a fitted effect of over 50% in size. Also: potency is read from the fitted curve at half-maximal effect. The procedure, abridged: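 Luminescence (RLU), read 20 min after detection reagent, indicated CYP2D6 conversion of proluciferin to luciferin during a 1 h NADPH-dependent reaction at room temperature.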
In general terms: A reporter such as luciferase makes a cellular process visible.

Assay [16] deals with Cytochrome P450 2C19 (Homo sapiens) (UniProt P33261). Nature of the assay: Cytochrome P450 Family 2 Subfamily C Member 19 (CYP2C19) small molecule antagonists: luciferase reporter qHTS assay (AID 1671197). Also: nearly all actives have a fitted effect of over 65% in size. Also: potency is read from the fitted curve at half-maximal effect. The procedure, abridged:
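Inhibition of CYP2C19 was scored from loss of luminescence in a P450-Glo proluciferin substrate assay, NADPH-started and run 1 h at 37C, with ketoconazole as positive control.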

Assay [17] in a line: Caspase-3/7 induction in CHO-K1 cells by small molecules, qHTS cell viability counter screen (AID 1346979). Also: nearly all actives have a fitted effect of over 35% in size. The procedure, abridged: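 Cytotoxicity counter screen: CellTiter-Fluor added to compound-treated wild-type CHO-K1 cells at 16 h (37C, 5% CO2), fluorescence measured 1 h later; same wells as caspase-3/7 measurement.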
In assay [18] the target is Nuclear receptor subfamily 1 group I member 2 (Rattus norvegicus) (UniProt Q9R1A7). Nature of the assay: Rat pregnane X receptor (rPXR) activation by small molecules, qHTS assay (AID 1346983). Also: nearly all actives have a fitted effect of over 20% in size. The following applies: rPXR luciferase reporter cells, One-Glo luminescence, 24 h; stronger effect = higher value. In short, it runs like this:
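Cell-based rPXR activation assay: rPXR cells, 2,000 per well, rested 5hr at 37 C, then exposed to compounds in DMSO for 24 hr at 37 C. Luciferase activity read by One-Glo luminescence after 30 min at room temperature.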

Assay [19] deals with Nuclear receptor subfamily 1 group I member 2 (Homo sapiens) (UniProt O75469). Nature of the assay: CYP3A4 induction through human pregnane X receptor (PXR) by small molecules, qHTS assay (AID 1346984). Also: nearly all actives have a fitted effect of over 40% in size. The procedure, abridged: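 qHTS, concentration-response format: HepG2 DPX-2 line, PXR/CYP3A4-luc. Exposure 24 h, 37C. Substrate Luciferin-IPA 3uM final, 3 h. Detection One-Glo, 30 min RT.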

The target is the same in assay [20]. Nature of the assay: Human pregnane X receptor (PXR) activation by small molecules, qHTS assay (AID 1346985). Also: nearly all actives have a fitted effect of over 40% in size. In short, it runs like this:
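DPX-2 cells (HepG2 co-transfected with a PXR response element and a CYP3A4-promoter luciferase construct) were seeded at 2,000 per well, rested 5 hr at 37C, then exposed to DMSO-dissolved compounds for 24 hr. Activation was read as luciferase luminescence.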
% is scaled to controls: 0 for no effect and ±100 for the full control effect.

Chain of Cytochrome P450 2C19 (Homo sapiens) (P33261 whole entry, looked up): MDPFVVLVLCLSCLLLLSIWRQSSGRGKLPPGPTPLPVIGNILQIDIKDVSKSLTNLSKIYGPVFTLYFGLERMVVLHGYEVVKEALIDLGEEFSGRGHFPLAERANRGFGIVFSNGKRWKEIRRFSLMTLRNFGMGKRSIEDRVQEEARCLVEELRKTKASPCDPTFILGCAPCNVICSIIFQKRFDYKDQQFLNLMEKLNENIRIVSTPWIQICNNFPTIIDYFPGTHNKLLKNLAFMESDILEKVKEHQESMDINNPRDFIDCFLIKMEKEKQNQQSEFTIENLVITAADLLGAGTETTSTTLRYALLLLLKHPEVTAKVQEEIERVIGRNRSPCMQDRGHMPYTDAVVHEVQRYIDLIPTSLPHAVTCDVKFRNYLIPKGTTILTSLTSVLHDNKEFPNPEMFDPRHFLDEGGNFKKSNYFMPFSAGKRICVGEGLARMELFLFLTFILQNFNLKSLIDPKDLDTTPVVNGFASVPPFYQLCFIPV
Chain of Nuclear receptor subfamily 1 group I member 2 (Homo sapiens) (O75469 whole entry, looked up): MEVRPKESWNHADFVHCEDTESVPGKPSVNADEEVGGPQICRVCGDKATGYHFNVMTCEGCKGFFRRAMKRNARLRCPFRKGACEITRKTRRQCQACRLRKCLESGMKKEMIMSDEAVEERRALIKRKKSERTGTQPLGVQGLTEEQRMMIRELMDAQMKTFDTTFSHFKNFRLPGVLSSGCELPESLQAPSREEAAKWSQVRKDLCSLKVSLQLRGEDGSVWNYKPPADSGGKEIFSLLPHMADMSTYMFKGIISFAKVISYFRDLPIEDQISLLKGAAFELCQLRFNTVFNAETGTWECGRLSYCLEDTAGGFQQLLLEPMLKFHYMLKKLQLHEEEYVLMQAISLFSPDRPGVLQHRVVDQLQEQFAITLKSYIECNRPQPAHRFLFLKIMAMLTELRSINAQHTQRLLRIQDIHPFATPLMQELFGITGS
Chain of Progesterone receptor (Homo sapiens) (P06401 whole entry, looked up): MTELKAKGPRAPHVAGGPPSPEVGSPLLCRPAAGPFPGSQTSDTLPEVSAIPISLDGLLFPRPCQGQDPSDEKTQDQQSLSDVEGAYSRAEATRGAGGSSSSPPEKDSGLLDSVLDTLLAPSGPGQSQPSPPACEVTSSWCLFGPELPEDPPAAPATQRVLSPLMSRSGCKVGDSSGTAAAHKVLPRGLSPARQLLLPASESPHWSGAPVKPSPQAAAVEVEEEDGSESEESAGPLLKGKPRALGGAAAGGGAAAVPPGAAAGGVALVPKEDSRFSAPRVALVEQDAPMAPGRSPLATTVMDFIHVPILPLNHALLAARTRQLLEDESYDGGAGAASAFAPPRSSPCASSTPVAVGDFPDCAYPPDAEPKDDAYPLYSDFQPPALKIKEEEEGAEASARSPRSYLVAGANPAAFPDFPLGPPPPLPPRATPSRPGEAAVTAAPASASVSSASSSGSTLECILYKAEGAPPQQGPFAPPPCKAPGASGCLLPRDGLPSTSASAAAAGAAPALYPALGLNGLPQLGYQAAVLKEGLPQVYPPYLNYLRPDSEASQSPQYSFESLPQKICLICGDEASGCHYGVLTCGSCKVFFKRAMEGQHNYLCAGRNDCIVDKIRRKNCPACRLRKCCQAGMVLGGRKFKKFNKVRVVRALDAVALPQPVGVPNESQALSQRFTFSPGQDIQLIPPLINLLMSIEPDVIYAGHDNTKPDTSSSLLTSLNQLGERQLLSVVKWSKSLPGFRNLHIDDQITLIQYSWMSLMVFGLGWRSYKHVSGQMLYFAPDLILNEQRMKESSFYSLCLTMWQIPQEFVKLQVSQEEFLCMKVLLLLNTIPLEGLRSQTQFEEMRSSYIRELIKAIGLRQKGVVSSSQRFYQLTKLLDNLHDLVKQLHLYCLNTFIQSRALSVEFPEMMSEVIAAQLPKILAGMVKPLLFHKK
Chain of Thyrotropin-releasing hormone receptor (Homo sapiens) (P34981 whole entry, looked up): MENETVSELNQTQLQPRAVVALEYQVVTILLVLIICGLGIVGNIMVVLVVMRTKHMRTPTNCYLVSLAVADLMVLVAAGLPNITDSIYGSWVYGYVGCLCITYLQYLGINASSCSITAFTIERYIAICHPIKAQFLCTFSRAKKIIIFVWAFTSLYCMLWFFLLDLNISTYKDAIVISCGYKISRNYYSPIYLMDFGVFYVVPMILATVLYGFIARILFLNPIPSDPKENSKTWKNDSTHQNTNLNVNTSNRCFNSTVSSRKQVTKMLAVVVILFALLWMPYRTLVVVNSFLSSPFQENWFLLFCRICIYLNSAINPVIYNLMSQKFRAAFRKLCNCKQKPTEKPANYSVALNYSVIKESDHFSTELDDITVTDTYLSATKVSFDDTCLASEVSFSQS
Chain of Cytochrome P450 2D6 (Homo sapiens) (P10635 whole entry, looked up): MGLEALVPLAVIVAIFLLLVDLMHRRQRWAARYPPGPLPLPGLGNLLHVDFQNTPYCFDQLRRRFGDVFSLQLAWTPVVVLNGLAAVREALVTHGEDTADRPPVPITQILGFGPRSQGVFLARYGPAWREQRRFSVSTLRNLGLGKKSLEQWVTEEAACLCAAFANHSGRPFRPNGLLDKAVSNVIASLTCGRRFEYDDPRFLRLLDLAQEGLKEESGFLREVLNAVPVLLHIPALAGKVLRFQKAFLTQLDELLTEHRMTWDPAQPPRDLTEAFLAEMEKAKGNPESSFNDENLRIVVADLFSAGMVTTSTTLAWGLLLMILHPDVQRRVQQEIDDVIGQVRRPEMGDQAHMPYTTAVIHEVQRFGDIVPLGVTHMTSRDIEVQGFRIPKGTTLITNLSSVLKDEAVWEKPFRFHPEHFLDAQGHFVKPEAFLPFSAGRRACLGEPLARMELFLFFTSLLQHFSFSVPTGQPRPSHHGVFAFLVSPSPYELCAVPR
Chain of Nuclear receptor subfamily 1 group I member 2 (Rattus norvegicus) (Q9R1A7 whole entry, looked up): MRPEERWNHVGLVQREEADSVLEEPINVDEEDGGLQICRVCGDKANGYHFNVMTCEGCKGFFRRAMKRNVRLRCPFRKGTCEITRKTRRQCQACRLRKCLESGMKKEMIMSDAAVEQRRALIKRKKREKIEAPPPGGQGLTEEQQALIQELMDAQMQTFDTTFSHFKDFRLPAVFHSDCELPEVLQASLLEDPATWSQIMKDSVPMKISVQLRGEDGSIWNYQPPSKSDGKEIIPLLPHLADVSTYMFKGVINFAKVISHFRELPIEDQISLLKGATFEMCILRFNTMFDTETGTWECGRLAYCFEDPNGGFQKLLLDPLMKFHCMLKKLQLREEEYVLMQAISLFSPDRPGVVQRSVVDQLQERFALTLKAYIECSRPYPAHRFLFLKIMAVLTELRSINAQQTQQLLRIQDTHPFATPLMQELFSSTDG

On to `COc1ccccc1[N+](=O)[O-]`, for which the Potency result in [1], in assay [2], in [3], in assay [4], in assay [5] and in [6] was “inactive” each time. Further, the Potency result in assay [7], in assay [8], in [10], in assay [11], in assay [12] and in [13] was “inactive” throughout. Further, the Potency entry in assay [14] and in [15] was “inactive” in each case. The result in assay [9] was inactive. For the same compound, the Potency result in [16] is “inactive and 35.6 µM (active)”.
For `Cc1ccc(C)c(S(=O)(=O)O)c1`, the Potency result in assay [1], in [2], in [3], in assay [4], in assay [5] and in [6] was “inactive” each time. For the same compound, the Potency result in assay [7], in assay [8], in assay [10], in assay [11], in assay [12] and in [13] was “inactive” each time. Further, the Potency entry in assay [14] and in assay [16] was “inactive” in each case. Besides, in assay [9], the call was inactive. Also, the Potency in assay [15] was 64.4 µM (active) and inactive.
On to `CCCCCCCCCCCCCC(=O)O`, for which the Potency result in assay [1], in assay [2], in assay [3], in [4], in [5] and in [6] was “inactive” in each case. Further, the Potency result in assay [7], in [8], in assay [10], in assay [11], in [17] and in assay [12] was “inactive” in each case. The Potency entry in assay [13], in [14], in assay [15] and in [16] was “inactive” each time. Besides, in assay [9], the compound was classed as inactive.
In the case of `O=[N+]([O-])c1ccccc1C(F)(F)F`, the Potency entry in [1], in [2], in [3], in assay [4], in assay [5] and in [6] was “inactive” each time. Moreover, the Potency entry in [7], in assay [8], in assay [10], in [11], in assay [12] and in [13] was “inactive” throughout. Further, the Potency entry in [14] and in [15] was “inactive” each time. Besides, the result in assay [9] was inactive. Moreover, in [16], the Potency is 6.95 µM (active) and inactive.
`CCCCCCCC(=O)O`: the Potency entry in [1], in assay [2], in [3], in [4], in [5] and in assay [6] was “inactive” each time. The Potency result in [7], in assay [10], in [11], in [17], in assay [12] and in [13] was “inactive” in each case. The Potency result in assay [14], in [19] and in [15] was “inactive” throughout. Further, the max activation in assay [18] is 0.66% (inactive). In addition, the compound was classed as inactive in assay [20]. Further, the Potency in assay [16] is 38.5 µM (active) and inactive.
